Holding throughout (design): scale not given: direction of the effect not stated beside the values
Assay [1] deals with Protein translocase subunit SecA (Escherichia coli (strain K12)) (UniProt P10408). Nature of the assay: Assay to Identify E. coli SecA ATPase Inhibitors. The assay is classed as functional. The settings on record: 30 µM.
Assay [2] has as its target T1, Ubiquitin-activating enzyme e1, putative (Leishmania donovani (strain BPK282A1)) (UniProt E9BSI1).
T1 sequence (whole entry): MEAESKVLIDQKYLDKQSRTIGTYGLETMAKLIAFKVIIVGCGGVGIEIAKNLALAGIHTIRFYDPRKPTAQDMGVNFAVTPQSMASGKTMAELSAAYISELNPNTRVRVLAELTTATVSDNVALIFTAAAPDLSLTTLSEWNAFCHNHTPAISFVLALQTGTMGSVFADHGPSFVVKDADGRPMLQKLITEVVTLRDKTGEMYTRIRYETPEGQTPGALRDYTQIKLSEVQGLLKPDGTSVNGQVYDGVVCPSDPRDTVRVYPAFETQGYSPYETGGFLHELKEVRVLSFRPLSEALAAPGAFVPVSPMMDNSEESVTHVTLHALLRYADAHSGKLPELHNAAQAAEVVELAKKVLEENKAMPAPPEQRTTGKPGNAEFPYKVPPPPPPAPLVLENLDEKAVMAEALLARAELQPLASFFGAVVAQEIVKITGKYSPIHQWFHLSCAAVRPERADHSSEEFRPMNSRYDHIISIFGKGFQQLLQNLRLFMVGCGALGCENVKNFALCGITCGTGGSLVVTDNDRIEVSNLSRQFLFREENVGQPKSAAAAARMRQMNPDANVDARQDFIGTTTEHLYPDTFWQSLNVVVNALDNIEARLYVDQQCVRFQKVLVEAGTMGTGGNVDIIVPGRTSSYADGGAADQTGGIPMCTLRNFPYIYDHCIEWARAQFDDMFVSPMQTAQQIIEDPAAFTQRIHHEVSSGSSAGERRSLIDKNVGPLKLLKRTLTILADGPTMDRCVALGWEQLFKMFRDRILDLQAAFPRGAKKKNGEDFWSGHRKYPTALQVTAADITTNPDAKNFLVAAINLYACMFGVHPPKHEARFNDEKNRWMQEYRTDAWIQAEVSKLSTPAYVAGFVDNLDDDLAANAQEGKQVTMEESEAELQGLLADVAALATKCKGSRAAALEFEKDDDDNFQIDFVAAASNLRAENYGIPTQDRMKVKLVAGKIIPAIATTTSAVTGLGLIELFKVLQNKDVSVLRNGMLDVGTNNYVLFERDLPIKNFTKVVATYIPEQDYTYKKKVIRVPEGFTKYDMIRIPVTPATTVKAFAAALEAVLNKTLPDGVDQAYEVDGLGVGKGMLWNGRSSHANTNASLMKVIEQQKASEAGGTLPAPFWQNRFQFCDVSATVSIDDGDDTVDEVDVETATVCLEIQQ
As to the kind of experiment: Leishmania donovani Ubiquitin Activating Enzyme (LdE1). The settings on record: 30 µM. Format: functional.

In assay [3] the target is AMP-activated protein kinase, AMPK (Homo sapiens) (UniProt P54646+O43741+P54619+Q9UGJ0+Q9Y478+Q13131+Q9UGI9). As to the kind of experiment: AMP-dependent Kinase enzyme assay. An in vitro enzyme assay that detects ADP turnover that is directly proportional to AMPK activity. This uses naive AMPK that is activated during the assay with MK-8722. The assay is classed as functional. The settings on record: 30 µM.

For assay [4], the target named is Sialic acid-binding Ig-like lectin 9 (Homo sapiens) (UniProt Q9Y336). Nature of the assay: Hs-Siglec9 ALPHAscreen SOP 20170721. The settings on record: 10 µM. In general terms: Alpha assays give light when donor and acceptor beads are brought close together.
The next assay deals with Trypanosoma cruzi. Nature of the assay: Trypanosoma cruzi phosphomannomutase and mannose-1-phosphate guanylyltransferase assay. Format: functional. The settings on record: 10 µM.
For assay [5], the target named is T2, Arginase-2, mitochondrial (Homo sapiens) (UniProt P78540).
T2 sequence (whole entry): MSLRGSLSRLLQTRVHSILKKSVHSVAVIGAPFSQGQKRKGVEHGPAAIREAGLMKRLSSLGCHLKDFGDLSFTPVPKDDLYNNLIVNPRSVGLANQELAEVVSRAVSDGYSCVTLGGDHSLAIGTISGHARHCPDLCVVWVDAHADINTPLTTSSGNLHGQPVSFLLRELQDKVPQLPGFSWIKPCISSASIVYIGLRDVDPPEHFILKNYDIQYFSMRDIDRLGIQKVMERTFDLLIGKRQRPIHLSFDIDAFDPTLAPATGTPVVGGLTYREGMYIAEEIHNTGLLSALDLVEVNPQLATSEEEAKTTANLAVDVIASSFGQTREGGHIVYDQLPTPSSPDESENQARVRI
Nature of the assay: in vitro enzyme assay to detect the production of urea directly proportional to the activity of Arginase II. Also: in the data most compounds retested in dose-response had high values. The assay is classed as functional.

Assay [6] deals with T3, Proteasome subunit beta (Trypanosoma cruzi) (UniProt O96673).
T3 sequence (whole entry): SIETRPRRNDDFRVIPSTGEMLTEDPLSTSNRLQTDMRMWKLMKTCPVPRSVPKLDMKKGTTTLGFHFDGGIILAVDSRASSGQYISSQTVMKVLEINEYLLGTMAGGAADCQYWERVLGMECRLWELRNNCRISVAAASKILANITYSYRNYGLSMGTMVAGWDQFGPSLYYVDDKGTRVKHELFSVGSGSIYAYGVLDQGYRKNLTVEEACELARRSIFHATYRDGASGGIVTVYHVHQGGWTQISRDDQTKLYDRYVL
Nature of the assay: Trypanosoma cruzi proteasome chymotrypsin-like activity (TcProtChymo) assay. Also: in the data most compounds retested in dose-response had high values. Format: functional. The settings on record: 9.37 µM.

The species named for the next assay is Homo sapiens. As to the kind of experiment: To identify inhibition of the IFN signalling (Jak-Stat) pathway via expression of an eGFP reporter gene under the control of an IFN-stimulated response element (ISRE) containing MxA promoter. Format: functional. The settings on record: 30 µM. (In a reporter assay the amount or activity of a reporter protein is the signal.)

Assay [7] concerns the target T4, Tyrosyl-tRNA synthetase, putative (Trypanosoma cruzi (strain CL Brener)) (UniProt Q4DSP6).
T4 sequence (whole entry): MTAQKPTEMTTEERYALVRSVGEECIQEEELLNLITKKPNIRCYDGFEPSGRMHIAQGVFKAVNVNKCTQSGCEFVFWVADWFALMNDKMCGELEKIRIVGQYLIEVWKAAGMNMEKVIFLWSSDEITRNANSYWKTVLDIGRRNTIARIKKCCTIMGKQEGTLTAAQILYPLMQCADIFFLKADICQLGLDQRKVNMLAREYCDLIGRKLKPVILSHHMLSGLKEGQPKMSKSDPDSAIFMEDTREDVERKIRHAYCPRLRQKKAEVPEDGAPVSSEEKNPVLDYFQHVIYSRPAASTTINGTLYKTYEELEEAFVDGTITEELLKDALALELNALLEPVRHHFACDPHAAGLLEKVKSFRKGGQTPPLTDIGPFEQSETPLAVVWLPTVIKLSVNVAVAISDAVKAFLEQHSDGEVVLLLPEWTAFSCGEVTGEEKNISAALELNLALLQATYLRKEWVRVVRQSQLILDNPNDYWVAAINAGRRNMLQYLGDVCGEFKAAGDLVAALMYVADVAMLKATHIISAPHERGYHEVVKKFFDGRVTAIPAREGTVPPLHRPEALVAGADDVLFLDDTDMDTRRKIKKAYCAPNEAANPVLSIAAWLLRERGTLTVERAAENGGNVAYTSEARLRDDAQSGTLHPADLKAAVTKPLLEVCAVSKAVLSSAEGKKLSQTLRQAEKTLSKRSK
Nature of the assay: Trypanosoma cruzi tyrosyl tRNA synthetase (TcYRS) _High Tyrosine SOP. Also: in the data most compounds retested in dose-response had high values. The assay is classed as functional. The settings on record: 30 µM.

Assay [8] addresses T4, Tyrosyl-tRNA synthetase, putative (Trypanosoma cruzi (strain CL Brener)). Nature of the assay: Trypanosoma cruzi tyrosyl tRNA synthetase (TcYRS) SOP. Format: functional. The settings on record: 30 µM.
Assay [9] concerns the target Chromo domain-containing protein 1 (Saccharomyces cerevisiae (strain ATCC 204508 / S288c) (Baker's yeast)) (UniProt P32657). Nature of the assay: ScCHD-1 Enzyme Inhibition Assay. Also: in the data most compounds retested in dose-response had high values. The assay is classed as functional. The settings on record: 30 µM.
The subject of the next assay is N/A. As to the kind of experiment: Trypanosoma cruzi proteasome luciferase counter-screen. The assay is classed as functional. The settings on record: 9.37 µM.

“And” between values parts separate entries of the source, which are not always exact repeats. Equal values may be shown once. For part of these data: Results with a measured potency or affinity are listed apart.

Chain of Protein translocase subunit SecA (Escherichia coli (strain K12)) (P10408 whole entry): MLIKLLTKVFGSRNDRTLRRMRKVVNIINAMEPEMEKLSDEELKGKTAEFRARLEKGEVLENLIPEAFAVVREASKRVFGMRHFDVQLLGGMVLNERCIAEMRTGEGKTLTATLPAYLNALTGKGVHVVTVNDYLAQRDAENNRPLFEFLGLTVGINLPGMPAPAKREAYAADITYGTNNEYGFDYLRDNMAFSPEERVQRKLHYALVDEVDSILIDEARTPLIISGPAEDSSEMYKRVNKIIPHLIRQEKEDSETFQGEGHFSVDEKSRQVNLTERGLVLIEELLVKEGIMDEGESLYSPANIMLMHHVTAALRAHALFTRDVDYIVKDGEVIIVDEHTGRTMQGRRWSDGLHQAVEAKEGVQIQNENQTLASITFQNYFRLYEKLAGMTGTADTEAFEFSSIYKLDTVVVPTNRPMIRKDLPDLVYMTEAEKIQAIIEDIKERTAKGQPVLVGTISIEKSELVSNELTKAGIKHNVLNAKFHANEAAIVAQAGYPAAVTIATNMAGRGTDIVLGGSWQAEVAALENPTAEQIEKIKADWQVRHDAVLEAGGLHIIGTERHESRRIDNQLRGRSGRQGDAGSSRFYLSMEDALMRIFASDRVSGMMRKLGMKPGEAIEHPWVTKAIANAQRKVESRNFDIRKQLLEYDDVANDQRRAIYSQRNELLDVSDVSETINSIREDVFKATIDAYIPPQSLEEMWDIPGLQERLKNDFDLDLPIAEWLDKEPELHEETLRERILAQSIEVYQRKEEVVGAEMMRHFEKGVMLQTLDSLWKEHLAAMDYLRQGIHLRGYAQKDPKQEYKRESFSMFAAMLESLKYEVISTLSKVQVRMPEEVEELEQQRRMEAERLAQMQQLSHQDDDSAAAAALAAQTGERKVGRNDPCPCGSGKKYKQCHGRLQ
Chain of Chromo domain-containing protein 1 (Saccharomyces cerevisiae (strain ATCC 204508 / S288c) (Baker's yeast)) (P32657 whole entry, the tested form may be a part): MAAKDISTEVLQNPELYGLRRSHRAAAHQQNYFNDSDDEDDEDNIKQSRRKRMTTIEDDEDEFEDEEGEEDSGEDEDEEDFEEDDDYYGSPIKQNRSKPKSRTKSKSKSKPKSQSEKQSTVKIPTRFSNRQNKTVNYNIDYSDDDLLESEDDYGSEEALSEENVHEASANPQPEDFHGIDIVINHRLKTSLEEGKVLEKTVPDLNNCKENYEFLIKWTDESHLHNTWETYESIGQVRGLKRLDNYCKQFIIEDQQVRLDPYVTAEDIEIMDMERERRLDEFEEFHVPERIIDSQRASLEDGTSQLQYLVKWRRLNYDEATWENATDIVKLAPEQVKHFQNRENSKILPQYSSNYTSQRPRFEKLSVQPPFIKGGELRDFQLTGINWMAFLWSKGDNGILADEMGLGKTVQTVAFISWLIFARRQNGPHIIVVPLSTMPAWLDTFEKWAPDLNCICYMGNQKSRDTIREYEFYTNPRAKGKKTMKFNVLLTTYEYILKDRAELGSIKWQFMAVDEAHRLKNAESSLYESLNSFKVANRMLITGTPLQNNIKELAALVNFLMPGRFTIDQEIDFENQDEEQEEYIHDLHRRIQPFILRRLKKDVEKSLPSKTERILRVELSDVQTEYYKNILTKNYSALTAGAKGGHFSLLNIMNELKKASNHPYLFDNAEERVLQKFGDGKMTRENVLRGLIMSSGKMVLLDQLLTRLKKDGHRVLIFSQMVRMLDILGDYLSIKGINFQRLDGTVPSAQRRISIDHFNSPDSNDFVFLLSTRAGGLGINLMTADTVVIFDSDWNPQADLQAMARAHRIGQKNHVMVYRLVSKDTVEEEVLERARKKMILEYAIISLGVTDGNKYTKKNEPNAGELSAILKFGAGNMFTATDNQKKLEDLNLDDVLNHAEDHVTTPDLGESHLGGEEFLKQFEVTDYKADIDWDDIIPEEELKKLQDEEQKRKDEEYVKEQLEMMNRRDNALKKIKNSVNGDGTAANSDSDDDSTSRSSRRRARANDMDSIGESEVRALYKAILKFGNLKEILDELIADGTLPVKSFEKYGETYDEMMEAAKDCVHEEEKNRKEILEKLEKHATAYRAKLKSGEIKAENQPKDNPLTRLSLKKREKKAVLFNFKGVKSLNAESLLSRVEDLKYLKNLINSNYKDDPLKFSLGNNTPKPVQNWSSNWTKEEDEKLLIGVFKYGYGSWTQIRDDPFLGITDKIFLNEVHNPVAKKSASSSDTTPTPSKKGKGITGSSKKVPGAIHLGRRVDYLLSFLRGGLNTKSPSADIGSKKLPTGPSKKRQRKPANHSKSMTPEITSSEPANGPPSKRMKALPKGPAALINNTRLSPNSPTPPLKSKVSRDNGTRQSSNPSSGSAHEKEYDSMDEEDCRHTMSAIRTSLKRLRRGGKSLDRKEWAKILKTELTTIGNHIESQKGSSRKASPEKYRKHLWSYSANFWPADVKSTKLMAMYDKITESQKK
Chain of Sialic acid-binding Ig-like lectin 9 (Homo sapiens) (Q9Y336 whole entry): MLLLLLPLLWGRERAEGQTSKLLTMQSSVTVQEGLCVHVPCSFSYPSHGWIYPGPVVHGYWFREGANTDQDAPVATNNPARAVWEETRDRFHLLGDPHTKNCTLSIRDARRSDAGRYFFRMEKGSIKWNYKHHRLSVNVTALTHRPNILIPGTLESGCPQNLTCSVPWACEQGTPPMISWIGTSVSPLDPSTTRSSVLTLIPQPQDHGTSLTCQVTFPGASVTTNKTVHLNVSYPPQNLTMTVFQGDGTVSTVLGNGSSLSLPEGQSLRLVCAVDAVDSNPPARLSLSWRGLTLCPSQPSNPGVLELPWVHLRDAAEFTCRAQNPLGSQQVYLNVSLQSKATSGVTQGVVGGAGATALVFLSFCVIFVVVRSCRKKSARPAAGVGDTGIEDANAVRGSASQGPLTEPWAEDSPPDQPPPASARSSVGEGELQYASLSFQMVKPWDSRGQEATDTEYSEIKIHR

For `CC(=O)NC(C)CC(=O)NCc1cccnc1Oc1ccccc1C` (stereo not given), the Percent Effect in assay [1] was -2.11%; in [2] it was 9.72%; in assay [3], -0.172%; in assay [4], -2.33%; in the assay on Trypanosoma cruzi, -1.26%; in assay [5] (30 µM), 1.62%. Moreover, the Percent Effect in [5] (33.3 µM) was 6.18%; in assay [6] it was 11.6%; in the assay listed under Homo sapiens, -9.66%; in [7], 8.42%; in [8], 12.8%; in assay [9], -3.08%.

On to `CN(Cc1cccnc1)C1CC2(CCN(c3ccccn3)CC2)C1`, for which the Percent Effect is -2.7% in assay [1]; 13.3% in [2]; 11% in assay [3]; -6.68% in [4]; -5.12% in the assay on Trypanosoma cruzi; 3.78% in assay [5] (30 µM). Further, the Percent Effect was -1.17% in assay [5] (33.3 µM); 3.26% in assay [6]; 27.4% in the assay listed under Homo sapiens; 7.45% in [7]; 16.7% in assay [8]; -5.79% in assay [9].

Regarding `Cc1cc(C)n(C2CN(Cc3noc(-c4ccccc4)n3)C2)n1`, the Percent Effect in assay [1] is -4.45%; in assay [2] it was -7.79%; in assay [3], 3.83%; in [4], 3.24%; in the assay on Trypanosoma cruzi, -6.39%; in [5] (30 µM), 5.95%. Besides, the Percent Effect in assay [5] (33.3 µM) is -5.52%; in assay [6], 14.3%; in the assay listed under Homo sapiens, 5.29%; in assay [7], 3.23%; in [8], 1.24%; in assay [9], -0.0991%.

As for `Cc1ccc(CNCc2nnc3n2CC(C(F)(F)F)CC3)cc1` (stereo not given), the Percent Effect is -0.646% in [1]; 18.9% in assay [2]; -2.64% in [3]; 4.4% in assay [4]; 3.23% in the assay on Trypanosoma cruzi; -11.3% in [5] (30 µM). Further, the Percent Effect is -3.23% in [5] (33.3 µM); 8.5% in [6]; 11.6% in the assay listed under Homo sapiens; 5.38% in assay [7]; 13.6% in assay [8]; -11.9% in [9].

With `CCOc1cc(/C=C/c2ncc(C(=O)O)s2)ccc1O`, the Percent Effect was -3.57% in [1]; 11.4% in assay [2]; 44.7% in [3]; 0.0396% in [4]; -3.38% in the assay on Trypanosoma cruzi; 4.95% in assay [5] (33.3 µM). For the same molecule, the Percent Effect in assay [6] is 47.2% and 46.2% and 45.3%; with N/A it was 10.5% and 16.9%; in the assay listed under Homo sapiens it was 7.54%; in assay [7] it was 4.17%; in assay [8] it was 7.59%; in assay [9], -20.7%.

With `CN(Cc1ccco1)[C@@H]1CN(Cc2ccco2)[C@@H]2CCCO[C@H]12`, the Percent Effect was -1.09% in [1]; 2.67% in assay [2]; 15.3% in assay [3]; -0.135% in assay [4]; -5.71% with Trypanosoma cruzi; -2.7% in assay [5] (30 µM). In addition, the Percent Effect is 3.03% in [5] (33.3 µM); 13.5% in assay [6]; 2.84% in the assay listed under Homo sapiens; 4.25% in assay [7]; 11.5% in assay [8]; -5.52% in assay [9].

As to `CCCN1CCC(NC(=O)c2ccc(F)cc2I)CC1`, the Percent Effect in assay [1] is -2.2%; in assay [2], 18.1%; in assay [3], -6.61%; in assay [4] it was 17.7%; in the assay with Trypanosoma cruzi, 2.23%; in [5] (30 µM) it was 5.95%. Besides, the Percent Effect in assay [5] (33.3 µM) was 24.3%; in assay [6] it was 12.5%; in the assay filed under Homo sapiens it was -17.1%; in [7], 8.42%; in assay [8] it was 15.4%; in assay [9], -5.41%.

Consider `Cc1cc(C(=O)N2C[C@@H](C(=O)O)[C@H](c3ccccc3C)C2)c(C)o1`, for which the Percent Effect was -6.29% in assay [1]; 2.7% in assay [2]; 4.96% in assay [3]; -6.42% in [4]; -7.92% in the assay on Trypanosoma cruzi; 4.87% in assay [5] (30 µM). The Percent Effect was -2.23% in assay [5] (33.3 µM); 11.2% in assay [6]; 18.7% in the assay filed under Homo sapiens; 1.07% in [7]; 3.7% in [8]; -4.1% in [9].

Turning to `COc1ccc(C(=O)N2C[C@@H](C(=O)O)[C@H](c3ccccc3C)C2)c(O)c1`, the Percent Effect in [1] is -5.13%; in assay [2], 5.41%; in assay [3], -4.36%; in assay [4], 32%; with Trypanosoma cruzi, 1.86%; in [5] (30 µM), 4.87%. Moreover, the Percent Effect in assay [5] (33.3 µM) was -0.248%; in assay [6], 9.53%; in the assay listed under Homo sapiens, -12.1%; in assay [7], 6.45%; in [8] it was 16.1%; in assay [9], -2.87%.

Take `CC1CCN(S(=O)(=O)c2cccn(CC(=O)NC3CCCC3)c2=O)CC1`: the Percent Effect in assay [1] was -2.96%; in assay [2], 5.48%; in [3] it was -5.65%; in [4] it was -2%; in the assay with Trypanosoma cruzi, -5.68%; in [5] (30 µM), 2.7%. Besides, the Percent Effect is 0.455% in assay [5] (33.3 µM); 17.2% in [6]; 4.13% in the assay listed under Homo sapiens; 3.23% in [7]; 10% in assay [8]; -2.6% in assay [9].

The values above are taken from ChEMBL document CHEMBL3988442, “University of Dundee, Small-Polar-MMV Screening Library” (2021).
